Results from the supplement of paper PMC12636033.
± gives the standard deviation of the averaged measurements. In all, about 33,000 sequences were measured (“E-score (rank enrichment, -0.5 to 0.5)”: median about -0.0068, highest 2% from about 0.24 on). The sample as a whole holds a higher share of the highest values than the screen did.

system: muMax20 (Max(13-93) K31hArg/K57hArg, M65Nle); experiment: PBM 8-mer E-score (E-score (rank enrichment, -0.5 to 0.5)); higher = stronger preferential binding
Protocol: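 Protein binding microarray (universal PBM chip covering all 10-mers in fixed probe flanks) with chemically synthesized human Max(13-93) bHLH-LZ analogs (not full-length Max) bearing noncanonical residues (hArg, Tha, Aib, Nle at 65) and aromatic Cys staples. Read-out per 8-mer (and its reverse complement): E-score (rank-based enrichment, -0.5 to 0.5) and Z-score of median probe intensity.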

Row | Sequence | PBM 8-mer E-score
1 | CTTCCCTC | 0.0647 ± 0.025
2 | CCGTGAGA | -0.189 ± 0.067
3 | ATCGCGCG | 0.0373 ± 0.16
4 | AAAAGCAT | 0.243 ± 0.018
5 | CCACGTTC | 0.114 ± 0.033
6 | ATCGTACA | 0.159 ± 0.048
7 | CTCTCTCA | -0.0954 ± 0.052
8 | CGTGTGTA | 0.28 ± 0.017
9 | AAACATGG | 0.178 ± 0.064
10 | AATGAAAA | 0.13 ± 0.0019
11 | ACTTTGAT | 0.142 ± 0.062
12 | GTGTATAA | 0.1625 ± 0.0011
13 | GAAGGGCA | 0.156 ± 0.0064
14 | ATAGATGA | 0.0906 ± 0.033
15 | GATGCTGC | -0.0878 ± 0.08
16 | AATATTTG | 0.167 ± 0.11
17 | ATTAATCG | 0.0839 ± 0.061
18 | CAATCTTC | -0.0387 ± 0.0054
19 | GCACATGA | 0.256 ± 0.095
20 | AACACCAA | 0.239 ± 0.018
21 | ATGACACA | 0.156 ± 0.0051

Row | Sequence | PBM 8-mer E-score
22 | GTACGATA | 0.163 ± 0.033
23 | ATAATATA | 0.263 ± 0.042
24 | AATTAAAC | 0.268 ± 0.072
25 | ATAAAAAG | 0.328 ± 0.066
26 | AGGCCGTC | -0.184 ± 0.049
27 | AACTTGAT | 0.198 ± 0.024
28 | TCTCCGAA | -0.233 ± 0.047
29 | ACGTGTCC | 0.166 ± 0.052
30 | AGCCTGCA | 0.0231 ± 0.12
31 | ACTTCAAT | 0.173 ± 0.027
32 | CTGTTATA | 0.179 ± 0.097
33 | CAAACCTA | 0.125 ± 0.027
34 | GGCCAAGA | -0.116 ± 0.056
35 | AATAAACC | 0.175 ± 0.022
36 | ATGATTGA | 0.127 ± 0.063
37 | CAATAATA | 0.304 ± 0.0083
38 | AAGCGAAC | -0.038 ± 0.12
39 | AACGTGAC | 0.155 ± 0.0051
40 | CCTTGTAG | -0.0398 ± 0.016
41 | CACGCGAA | 0.0636 ± 0.033
42 | ACCGCCTA | -0.0164 ± 0.2

Row | Sequence | PBM 8-mer E-score
43 | GTAACAAA | 0.197 ± 0.067
44 | GCACGTCC | -0.0223 ± 0.063
45 | TGTTAAAA | 0.154 ± 0.061
46 | CCTCTCTC | -0.045 ± 0.086
47 | ATTAAGTG | 0.148 ± 0.031
48 | AACGTGGC | 0.0382 ± 0.033
49 | ACAATACC | 0.237 ± 0.02
50 | AATTAAAG | 0.108 ± 0.13
51 | CCAATCCG | -0.198 ± 0.078
52 | ATATTTAA | 0.344 ± 0.013
53 | TATGCCCA | -0.151 ± 0.043
54 | CACATGGA | 0.238 ± 0.15
55 | GACGGCCA | -0.0819 ± 0.046
56 | ATGACGCG | 0.0788 ± 0.13
57 | CAACTAAG | 0.0637 ± 0.092
58 | ACTTCCGC | -0.0937 ± 0.045
59 | ACAAAGAC | 0.226 ± 0.034
60 | ATTTATTC | 0.241 ± 0.046
61 | AGATTATG | 0.00982 ± 0.022
62 | ACCATGTC | 0.0641 ± 0.067
63 | ATCGTAAA | 0.211 ± 0.026

Row | Sequence | PBM 8-mer E-score
64 | ACAAGCTG | -0.103 ± 0.091
65 | ACAACATC | 0.0572 ± 0.022
66 | AATTAGCA | 0.159 ± 0.046
67 | GAAAAAAC | 0.178 ± 0.042
68 | CGTATTTA | 0.248 ± 0.068
69 | AAAAAAAG | 0.178 ± 0.016
70 | CAATACCA | 0.149 ± 0.042
71 | ATACCATG | 0.0838 ± 0.02
72 | ATTAACAC | 0.287 ± 0.029
73 | AAAAACGT | 0.249 ± 0.0044
74 | AATATACT | 0.215 ± 0.043
75 | ACCAATTA | 0.247 ± 0.095
76 | ATCTTGGC | -0.108 ± 0.011
77 | GCTCCCCA | 0.128 ± 0.042
78 | CTAGGTGA | 0.108 ± 0.032
79 | CTTAACAC | 0.149 ± 0.092
80 | CCTACAAC | 0.13 ± 0.0096
81 | CTTAATAA | 0.0902 ± 0.011
82 | AAGCACTT | 0.132 ± 0.045
83 | AATAGTAA | 0.152 ± 0.012
84 | CCGTTTGA | -0.202 ± 0.057
